SMILES strings stand for the structures. Counter-ions that a name gives are not always drawn.

This test concerns Saccharomyces cerevisiae BY4741 SeMeCo community. Nature of the test: z-score of subpopulation abundance vs DMSO median, subpopulation auxotrophic for L; higher = larger share of this subpopulation than in DMSO controls. To be noted: 10 µM; 24 h; SM minimal medium; subpopulation (auxotrophy): L. The method, then: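 Fluorescent four-plasmid SeMeCo (self-establishing metabolically cooperating S. cerevisiae BY4741 community; plasmids pH-mRuby2, pL-mWasabi, pU-eCFP, pM-TagRFP657) was grown 24 h in minimal SM medium with each Selleck FDA-approved drug at 10 µM in 384-well plates. Cells were fixed and imaged by high-content confocal microscopy. For each auxotrophic subpopulation (and the prototroph), a z-score gives the deviation from the DMSO vehicle-control population median.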
Take `CNC1CCCN(c2c(F)cc3c(=O)c(C(=O)O)cn(C4CC4)c3c2OC)C1` (stereo not given) [Balofloxacin]: the “z-score of subpopulation abundance” value was -0.33.

For the compound `Cc1ncc([N+](=O)[O-])n1CC(O)CCl` (stereo not given) [Ornidazole], the “z-score of subpopulation abundance” value came out at 0. As for `CO/N=C(\C(=O)N[C@@H]1C(=O)N2C(C(=O)OC(C)OC(C)=O)=C(COC(N)=O)CS[C@H]12)c1ccco1` (stereo not given in full) [Cefuroxime axetil], the “z-score of subpopulation abundance” value is -0.95. With `CCCCCOc1ccc(-c2cc(-c3ccc(C(=O)N[C@H]4C[C@@H](O)[C@@H](O)NC(=O)[C@@H]5[C@@H](O)[C@@H](C)CN5C(=O)[C@H]([C@H](O)CC(N)=O)NC(=O)[C@H]([C@H](O)[C@@H](O)c5ccc(O)c(OS(=O)(=O)O)c5)NC(=O)[C@@H]5C[C@@H](O)CN5C(=O)[C@H]([C@@H](C)O)NC4=O)cc3)no2)cc1` [Micafungin Sodium] the figure was 5.22. Turning to `Cc1cccc(C)c1NC(=O)C1CCCCN1C` (stereo not given) [Mepivacaine], the “z-score of subpopulation abundance” value was -0.3. Turning to `CC[C@H](C)[C@H](N)C1=N[C@H](C(=O)N[C@@H](CC(C)C)C(=O)N[C@H](CCC(=O)O)C(=O)N[C@H](C(=O)N[C@H]2CCCCNC(=O)[C@H](CC(N)=O)NC(=O)[C@@H](CC(=O)O)NC(=O)[C@H](Cc3cnc[nH]3)NC(=O)[C@@H](Cc3ccccc3)NC(=O)[C@H]([C@@H](C)CC)NC(=O)[C@@H](CCCN)NC2=O)[C@@H](C)CC)CS1` [Bacitracin], the “z-score of subpopulation abundance” value was found to be 1.05. Take `C=CC[N+]1([C@H]2C[C@H]3[C@@H]4CC[C@H]5C[C@H](O)[C@@H](N6CCOCC6)C[C@]5(C)[C@H]4CC[C@]3(C)[C@H]2OC(C)=O)CCCC1` [Rocuronium Bromide]: the “z-score of subpopulation abundance” value turned out to be 0.67. In the case of `Cc1ncc([N+](=O)[O-])n1CCOC(=O)c1ccccc1` [Metronidazole Benzoate], the “z-score of subpopulation abundance” value is -0.6. As to `NC(=N\CCCCCC/N=C(N)/N=C(\N)Nc1ccc(Cl)cc1)/N=C(\N)Nc1ccc(Cl)cc1` [Chlorhexidine diacetate], the “z-score of subpopulation abundance” value is -0.29.

As for `O=c1ccn(C2CC(O)C(CO)O2)c(=O)[nH]1` (stereo not given) [2-deoxyuridine], the “z-score of subpopulation abundance” value was 1.75. In the case of `CCCCOc1ccc(CC(=O)NO)cc1` [Bufexamac], the “z-score of subpopulation abundance” value was -1.49.

As to `CC[C@@H]([C@H](C)O)n1ncn(-c2ccc(N3CCN(c4ccc(OC[C@@H]5CO[C@@](Cn6cncn6)(c6ccc(F)cc6F)C5)cc4)CC3)cc2)c1=O` [Posaconazole], the “z-score of subpopulation abundance” value was -0.49. On to `CCN(CC)CCNC(=O)c1cc(Cl)c(N)cc1OC` [Metoclopramide HCl], for which the “z-score of subpopulation abundance” value is -0.18. Turning to `COC(=O)C1=C(C)NC(C)=C(C(=O)OCC(C)C)C1c1ccccc1[N+](=O)[O-]` (stereo not given) [Nisoldipine], the “z-score of subpopulation abundance” value amounted to 0.49. With `CCCN1CCCC[C@H]1C(=O)Nc1c(C)cccc1C` [Ropivacaine], the “z-score of subpopulation abundance” value was -0.8.

Turning to `CC(C(=O)O)c1ccc2c(c1)[nH]c1ccc(Cl)cc12` (stereo not given) [Carprofen], the “z-score of subpopulation abundance” value is -0.33. As for `COc1cc2c(cc1OC)C(=O)C(CC1CCN(Cc3ccccc3)CC1)C2` (stereo not given) [Donepezil], the “z-score of subpopulation abundance” value stood at 0.86. Consider `CN(C)CCN1C(=O)c2cccc3cc(N)cc(c23)C1=O` [Amonafide], for which the “z-score of subpopulation abundance” value is -0.4. For the compound `COC(=O)C1=C(C)NC(C)=C(C(=O)OC(C)(C)CN(C)CCC(c2ccccc2)c2ccccc2)C1c1cccc([N+](=O)[O-])c1` (stereo not given) [Lercanidipine], the “z-score of subpopulation abundance” value turned out to be 1.24. `CC(=O)OCC1=C(C(=O)O)N2C(=O)[C@@H](NC(=O)Cc3cccs3)[C@H]2SC1` [Cephalothin]: the “z-score of subpopulation abundance” value was -0.16. With `CN1CCC(=C2c3ccccc3C=Cc3ccccc32)CC1` [Cyproheptadine hydrochloride], the “z-score of subpopulation abundance” value came out at 0.25. The result for `CC(=O)OCC[N+](C)(C)C` [Acetylcholine iodide] reads -0.73; that for `CN1CCCN=C1/C=C/c1cccc(O)c1` [Oxantel Pamoate], -0.58; that for `CC1(C)[C@H](C(=O)O)N2C(=O)C[C@H]2S1(=O)=O` [Sulbactam], 0.57. `CCC(C)(C)c1ccc(CC(C)CN2C[C@@H](C)O[C@@H](C)C2)cc1` (stereo not given in full) [Amorolfine HCl]: the “z-score of subpopulation abundance” value was -4.45.

Take `CC[C@@]1(O)C(=O)OCc2c1cc1n(c2=O)Cc2cc3c(CN(C)C)c(O)ccc3nc2-1` [Topotecan HCl]: the “z-score of subpopulation abundance” value was determined as 0.17. As to `C=C[C@H]1CN2CC[C@H]1C[C@@H]2[C@@H](O)c1ccnc2ccc(OC)cc12` [Quinidine sulfate], the “z-score of subpopulation abundance” value was found to be 2.41. The result for `COC(=O)C1=C(C)NC(C)=C(C(=O)OCCN(C)Cc2ccccc2)C1c1cccc([N+](=O)[O-])c1` (stereo not given) [Nicardipine HCl] reads 0.97; that for `NC(CO)(CO)CO` [Trometamol], 0.58.

For the compound `CC1(C)S[C@@H]2[C@H](NC(=O)[C@H](N)c3ccccc3)C(=O)N2[C@H]1C(=O)OCOC(=O)[C@@H]1N2C(=O)C[C@H]2S(=O)(=O)C1(C)C` [Sultamicillin Tosylate], the “z-score of subpopulation abundance” value was -0.36.

In the case of `CC(=O)O[C@H]1C[C@@H]2CC[C@@H]3[C@H](CC[C@@]4(C)[C@H]3C[C@H]([N+]3(C)CCCCC3)[C@@H]4OC(C)=O)[C@@]2(C)C[C@@H]1N1CCCCC1` [Vecuronium Bromide], the “z-score of subpopulation abundance” value is 0.57.

Take `COC(=O)C1=C(C)NC(C)=C(C(=O)OC(C)C)C1c1cccc2nonc12` (stereo not given) [Isradipine]: the “z-score of subpopulation abundance” value was -0.22. With `CC(C)C(=O)c1c(C(C)C)nn2ccccc12` [Ibudilast] the figure was -0.54; with `O=C(NCCN1CCOCC1)c1ccc(Cl)cc1`, 1.75; with `CCCCCOc1ccc(-c2ccc(-c3ccc(C(=O)N[C@H]4C[C@@H](O)[C@@H](O)NC(=O)[C@@H]5[C@@H](O)[C@@H](C)CN5C(=O)[C@H]([C@@H](C)O)NC(=O)[C@H]([C@H](O)[C@@H](O)c5ccc(O)cc5)NC(=O)[C@@H]5C[C@@H](O)CN5C(=O)[C@H]([C@@H](C)O)NC4=O)cc3)cc2)cc1`, 4.48.

As to `CC(C)[C@H]1CC[C@H](C(=O)N[C@H](Cc2ccccc2)C(=O)O)CC1` [Nateglinide], the “z-score of subpopulation abundance” value was determined as 0.26. The result for `Oc1ccc([C@H]2COc3cc(O)ccc3C2)cc1` [Equol] reads -0.21; that for `C=C1CCC2C(C)(CO)C(O)CCC2(C)C1CC=C1C=COC1=O` (stereo not given) [Dehydroandrographolide], 1.46.

In the case of `CC[C@H]1OC(=O)[C@H](C)[C@@H](O[C@H]2C[C@@](C)(OC)[C@@H](O)[C@H](C)O2)[C@H](C)[C@@H](O[C@@H]2O[C@H](C)C[C@H](N(C)C)[C@H]2O)[C@](C)(O)C[C@@H](C)CN(C)[C@H](C)[C@@H](O)[C@]1(C)O` [Azithromycin], the “z-score of subpopulation abundance” value amounted to 0.82. Turning to `CCC[C@@H]1C[C@@H](C(=O)N[C@@H]([C@H]2O[C@H](SC)[C@H](O)[C@@H](O)[C@H]2O)[C@@H](C)O)N(C)C1` [Lincomycin Hydrochloride Monohydrate], the “z-score of subpopulation abundance” value is -0.22.
